Counter-ions that a name gives are not always drawn.
Test system: thyroid hormone receptor (endogenous TRα and TRβ)
Parameters: species or system GH3-TRE-Luc (rat pituitary); GH3-TRE-Luc luciferase reporter, antagonist mode against 1 nM T3, loss of signal, qHTS
Conditions: antagonist mode, 1 nM T3, no GH3 cytotoxicity hit, 24 h, read-out: Average AC50 (uM) GH3-TRE-Antag

Q: How did the AC50 turn out when COc1ccc(N)cc1 [4-Methoxyaniline hydrochloride] was run?
A: 81.8 µM

Q: How did the AC50 turn out when Oc1cc(Cl)c(Cl)cc1Cl [2,4,5-Trichlorophenol sodium salt] was run?
A: 77.4 µM

Q: With Oc1cc(Cl)c(Cl)cc1Cl [2,4,5-Trichlorophenol] as the compound, how does the AC50 read?
A: > 50 µM

Q: Which AC50 does the source give for COc1ccc(N)cc1 [4-Methoxyaniline] here?
A: 89.4 µM
